Results taken from PubChem BioAssay (NCATS).
Records with an inconclusive call do not appear. Activity calls are given as the source filed them. Calls come from the whole dose curve; as a rule, active = well fitted curve in the direction sought with a large enough effect; inconclusive = small, poorly fitted or top-dose-only effect, or another doubt; inactive = no such curve, though single readings can be large; an effect the other way counts as inactive or inconclusive.

Legend:
[1] = qHTS to identify inhibitors of the type 1 interferon - major histocompatibility complex class I in skeletal muscle: primary screen against the NCATS Pharmaceutical Collection (AID 1347407);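 note: luminescence of HiBiT knocked into endogenous HLA-B as interferon-induced MHC class I level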; note: potency is the fitted concentration of half-maximal effect; for activity change, negative = inhibition: % is set by controls: 0 for no effect and ±100 for the full control effect
Procedure, shortened: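 Luminescence from HiBiT-tagged endogenous HLA-B*08:01 served as the read-out of IFN-beta-induced MHC class I in CRISPR-engineered C25cl48 myoblasts. Cells received 4 ng/ml IFN-beta plus compound (high final 46 uM, […]) for 24 h.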

[2] = biological target: Protein phosphatase 1D (Homo sapiens) (UniProt O15297); assay: Rhodamine-PBP qHTS Assay for Modulators of WT P53-Induced Phosphatase 1 (WIP1) (AID 1347425); note: % of control where 0% means no effect
Procedure, shortened: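 5 nM WIP1 + 10 uM Rh-PBP, 50 mM Tris pH 7.5, 30 mM MgCl2, 1 mM TCEP, 0.1 mM EGTA, BSA; cpds pinned, 1 hr RT; + 10 uM phosphopeptide; fluorescence 1-min reads x 11 min; delta = f1 - f0.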

[3] = Primary qHTS for inhibitors of La Crosse Virus (LACV) - induced cell death in SH-SY5Y cells (AID 1508616);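 note: top concentration of the series differs between compounds; 0% = infected DMSO wells and 100% = uninfected DMSO wells; higher means more rescue of cells from virus-induced death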
Procedure, shortened: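 Rescue of virus-induced death was read as ATPLite luminescence after 6 days at 37C, scaled between DMSO wells with LACV and without virus. Cells were SH-SY5Y, 6000/well, infected at 0.01 MOI after compound addition.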

[4] = biological target: Protein phosphatase 1D (Homo sapiens) (UniProt O15297); assay: RapidFire Mass Spectrometry qHTS Assay for Modulators of WT P53-Induced Phosphatase 1 (WIP1) (AID 1347424);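 note: amount of dephosphorylated VEPPL-S-QETFS peptide product formed by WIP1; series mostly up to about 63 µM; plate controls were DMSO wells for no effect and GSK830371 inhibitor control at 10 µM for full effect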
Procedure, shortened: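 Mass-spectrometric measurement of dephosphorylated peptide after a 5 min room-temperature reaction of 10 nM WIP1 with 2 uM phosphopeptide, following 1 h compound preincubation in 30 mM MgCl2 buffer.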

[5] = biological target: Calcium and integrin-binding protein 1 (Homo sapiens) (UniProt Q99828); assay: Confirmatory qHTS for Identification of Calcium Integrin Binding Protein 1 (CIB1) Competitor (AID 1508617); note: nearly all actives have a fitted effect of over 65% in size; note: potency is the fitted concentration of half-maximal effect; for activity change, negative = inhibition: % is set by controls: 0 for no effect and ±100 for the full control effect
Procedure, shortened: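 Confirmatory qHTS measures displacement of a FITC-alphaIIb peptide (100 nM) from CIB1-GST (1 uM) by fluorescence polarization. Calcium-containing HEPES buffer, pH 7.4; two 15 min room-temperature incubations.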

Sequence of Protein phosphatase 1D (Homo sapiens) (O15297 whole entry, looked up): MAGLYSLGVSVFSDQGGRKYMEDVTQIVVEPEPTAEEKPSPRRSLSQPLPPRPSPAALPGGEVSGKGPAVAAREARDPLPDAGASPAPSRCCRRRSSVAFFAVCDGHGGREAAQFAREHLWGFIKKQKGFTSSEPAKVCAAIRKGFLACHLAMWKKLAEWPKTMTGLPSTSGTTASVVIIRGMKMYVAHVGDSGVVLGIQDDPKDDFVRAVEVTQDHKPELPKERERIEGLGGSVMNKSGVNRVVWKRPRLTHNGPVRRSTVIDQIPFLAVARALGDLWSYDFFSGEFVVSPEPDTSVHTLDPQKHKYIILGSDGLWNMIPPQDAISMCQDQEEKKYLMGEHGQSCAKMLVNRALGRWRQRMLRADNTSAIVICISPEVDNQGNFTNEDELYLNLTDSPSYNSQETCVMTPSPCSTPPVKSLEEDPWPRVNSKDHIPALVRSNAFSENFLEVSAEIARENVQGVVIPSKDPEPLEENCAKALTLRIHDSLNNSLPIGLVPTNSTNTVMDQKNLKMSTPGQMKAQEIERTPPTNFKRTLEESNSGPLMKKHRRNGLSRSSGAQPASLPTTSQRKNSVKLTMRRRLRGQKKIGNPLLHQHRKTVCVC
Sequence of Calcium and integrin-binding protein 1 (Homo sapiens) (Q99828 whole entry, looked up): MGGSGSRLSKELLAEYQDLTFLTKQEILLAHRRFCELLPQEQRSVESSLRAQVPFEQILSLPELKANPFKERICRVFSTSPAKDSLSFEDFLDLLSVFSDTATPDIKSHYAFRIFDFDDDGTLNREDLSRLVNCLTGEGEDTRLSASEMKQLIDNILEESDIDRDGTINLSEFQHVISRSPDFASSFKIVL

Cc1ccc(O)c2ncccc12
inactive: Potency [1] | outcome [2] | Potency [3]

CN1CCCC(CC2c3ccccc3Sc3ccccc32)C1 (stereo unspecified)
inactive: Potency [1] | Potency [4] | outcome [2] | Potency [3]

CCCCC1=NC2(CCCC2)C(=O)N1Cc1ccc(-c2ccccc2-c2nn[nH]n2)cc1
inactive: Potency [1] | outcome [2] | Potency [3]

NC(=O)CC[C@@H]1NC(=O)[C@H](Cc2ccccc2)NC(=O)[C@H](Cc2ccc(O)cc2)NC(=O)CCSSC[C@@H](C(=O)N2CCC[C@H]2C(=O)N[C@@H](CCCN=C(N)N)C(=O)NCC(N)=O)NC(=O)[C@H](CC(N)=O)NC1=O
inactive: Potency [1] | outcome [2] | Potency [3]

CCOC(=O)OC(C)OC1=C(C(=O)Nc2ccccn2)N(C)S(=O)(=O)c2ccccc21 (stereo unspecified)
inactive: Potency [1] | Potency [4] | outcome [2] | Potency [3]

Cc1ccnc(NS(=O)(=O)c2ccc(N)cc2)n1
inactive: Potency [1] | Potency [4] | outcome [2] | Potency [3]

COc1cc2c(cc1OC)[C@@H]1CC(=O)[C@@H](CC(C)C)CN1CC2
inactive: Potency [1] | Potency [4] | outcome [2] | Potency [3]

CCCCCCC[N+](CC)(CC)CCCCc1ccc(Cl)cc1
inactive: Potency [1] | Potency [4] | outcome [2] | Potency [3]

CCOC(=O)[C@H](CCc1ccccc1)N[C@@H](C)C(=O)N1Cc2ccccc2C[C@H]1C(=O)O
inactive: Potency [1] | outcome [2] | Potency [3]

Oc1ccc(Cl)c2cccnc12
inactive: Potency [1] | Potency [4] | outcome [2] | Potency [3]

C[C@@H]1CN(CCCn2c3ccccc3c3ccccc32)C[C@H](C)N1
inactive: Potency [1] | outcome [2] | Potency [3]

O=c1[nH]c(=O)n([C@H]2CCCO2)cc1F
inactive: Potency [1] | outcome [2] | Potency [3]

Cc1c(F)c(N2CCNC(C)C2)cc2c1c(=O)c(C(=O)O)cn2C1CC1 (stereo unspecified)
inactive: Potency [1] | outcome [2] | Potency [3]

CCCCCC=CCC=CCCCCCCCC(=O)OCC
inactive: Potency [1] | Potency [4] | outcome [2] | Potency [3]

CN1CCN(C(c2ccccc2)c2ccccc2)CC1
inactive: Potency [1] | Potency [4] | outcome [2] | Potency [3]

CCC(C(=O)OCCN(CC)CC)c1ccccc1 (stereo unspecified)
inactive: Potency [1] | outcome [2] | Potency [3]

COc1cc(C=C2CCC/C(=C\c3ccc(O)c(OC)c3)C2=O)ccc1O
active: Potency [1] 14.9 µM
inactive: Potency [4] | Potency [3]

N[C@H](Cc1c[nH]c2ccccc12)C(=O)O
inactive: Potency [1] | Potency [4] | outcome [2] | Potency [3]

CC(C)(C)CC(C)(C)c1ccc(O)c(Cc2ccc(Cl)cc2Cl)c1
inactive: Potency [1] | Potency [4] | Potency [3]

COC(=O)CCc1ccc(OCC(O)CNC(C)C)cc1 (stereo unspecified)
inactive: Potency [1] | outcome [2] | Potency [3]

CCn1cc(C(=O)O)c(=O)c2cnc(N3CCCC3)nc21
inactive: activity change, negative = inhibition [1] -17.9% [at 9.18 µM] | activity change, negative = inhibition [4] -0.783% [at 12.6 µM] | activity change, negative = inhibition [2] -2.4% [at 11.5 µM] | activity change [3] -0.143% [at 0.858 µM]

COC(=O)C1=C(C)NC(C)=C(C(=O)O[C@@H]2CCCN(Cc3ccccc3)C2)[C@@H]1c1cccc([N+](=O)[O-])c1
inactive: Potency [1] | outcome [2] | Potency [3]

Nc1nc2ncc(CNc3ccc(C(=O)N[C@@H](CCC(=O)O)C(=O)O)cc3)nc2c(=O)[nH]1
inactive: Potency [1] | Potency [4] | outcome [2] | Potency [3]

Cc1ncc(CSSCc2cnc(C)c(O)c2CO)c(CO)c1O
inactive: Potency [1] | Potency [4] | outcome [2] | Potency [3]

CN1CCN(CCCN2c3ccccc3Sc3ccc(S(=O)(=O)N(C)C)cc32)CC1
inactive: Potency [1] | Potency [4] | outcome [2] | Potency [3]

CCOc1ccc2nc3cc(N)ccc3c(N)c2c1
active: Potency [5] 25.1 µM

CCCCC(CC)CN=C(N)NC(N)=NCCCCCCN=C(N)NC(N)=NCC(CC)CCCC (stereo unspecified)
active: Potency [5] 28.2 µM

CCCCCCCCCCCCCCCC[N+](C)(C)CCN(Cc1ccc(OC)cc1)c1ncccn1
inactive: Potency [5]
